Screening data (PubChem)
Pf Dd2 inh: blocks growth of Plasmodium falciparum Dd2 parasites | 94,000 tested, 2.3% active | P. falciparum Dd2 growth, SYBR Green, 72 h; active compounds read low | activity change, % at 10 µM; in the data active = activity change below about -80%
C diff growth: blocks growth of Clostridium difficile | Clostridium difficile clinical isolate growth, OD600, 24 h; active compounds read low | growth activity, negative = inhibition, % at 16 µg/mL (by protocol) | 86,000 tested, 0.25% active | AID 1259249;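 active = mean growth activity at or below -80% and every replicate also at or below -80%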
Of the large screens only hits and unclear results are named; the others gave an inactive call. This is a sample that favours compounds with a hit; in the whole collection about 2.4% have one here.

C[C@H](CO)N1C[C@H](C)[C@H](CN(C)S(=O)(=O)c2cccc(C#N)c2)OCc2ccccc2-c2c(n(C)c3ccccc23)C1=O	Pf Dd2 inh -82.6
C[C@@H]1CN([C@@H](C)CO)C(=O)c2cccc(NC(=O)Nc3ccc(F)cc3)c2O[C@@H]1CN(C)Cc1ccc(C(=O)Nc2ccccc2N)cc1	Pf Dd2 inh -92
COc1ccc(C#Cc2ccc([C@H]3[C@@H](CO)N4CCCCN(C(=O)Nc5ccc(F)cc5)C[C@H]34)cc2)cc1	none
C=CC1c2ccccc2/C=C(C(=O)OC)\C(C(=O)OC)=C/N1Cc1ccc(OC)cc1 (stereo not drawn)	none (no result: Pf Dd2 inh)
CO[C@@H]1CN(C)C(=O)c2ccc(NC(=O)Nc3cc(Cl)cc(Cl)c3)cc2OC[C@H](C)NC[C@@H]1C	C diff growth -100
COc1ccc(NC(=O)Nc2ccc3c(c2)C(=O)N([C@H](C)CO)C[C@H](C)[C@@H](CN(C)C(=O)Nc2ccc4c(c2)OCO4)OCCCC[C@H](C)O3)cc1	none
CCCNC(=O)N1C[C@@H]2[C@H](c3ccccc31)[C@@H](CO)N2C(=O)NCCC	none
Cc1ccc(OC(=O)N(C)C[C@@H]2OCc3ccccc3-c3ccccc3C(=O)N([C@H](C)CO)C[C@H]2C)cc1	none (no result: C diff growth)
C[C@H]1CN([C@@H](C)CO)C(=O)c2cccc(NC(=O)c3cnccn3)c2O[C@@H]1CN(C)CC1CC1	none
O=C(Nc1ccc(F)cc1)N1C[C@H]2[C@@H](c3ccccc31)[C@H](CO)N2C(=O)c1cccnc1	none
COc1ccc2c3c([nH]c2c1)[C@@H](CO)N(C(=O)Nc1cccc(F)c1)CC31CN(CC2CCOCC2)C1	Pf Dd2 inh -93
C[C@H]1CN([C@@H](C)CO)C(=O)c2cccc(NC(=O)C3CC3)c2O[C@H]1CN(C)Cc1ccc(Oc2ccccc2)cc1	none
C[C@H](CO)N1C[C@H](C)[C@H](CN(C)C(=O)Nc2cccc(Cl)c2Cl)OCc2ccccc2-c2c(n(C)c3ccccc23)C1=O	none
COc1ccc(S(=O)(=O)N(C)C[C@H]2OCCCC[C@@H](C)Oc3ccc(NC(=O)Nc4ccc(C(F)(F)F)cc4)cc3C(=O)N([C@@H](C)CO)C[C@@H]2C)cc1	Pf Dd2 inh -84.7
CCC(=O)Nc1ccc2c(c1)OC[C@H](C)N(C(=O)NC(C)C)C[C@H](C)[C@@H](OC)CN(C)C2=O	none
COc1ccc2c3c([nH]c2c1)[C@@H](CO)N(C(=O)Nc1ccc(F)cc1)CC31CN(S(=O)(=O)c2cccs2)C1	C diff growth -95
CO[C@H]1CN(C)C(=O)c2ccc(NC(=O)Nc3ccccc3Cl)cc2OC[C@H](C)NC[C@@H]1C	none
Cc1ccc(S(=O)(=O)Nc2ccc3c(c2)C(=O)N([C@@H](C)CO)C[C@@H](C)[C@@H](CN(C)Cc2ccc(C(=O)O)cc2)OCCCC[C@H](C)O3)cc1	none (no result: C diff growth)
CO[C@@H]1CN(C)C(=O)c2ccc(NC(=O)C3CC3)cc2OC[C@@H](C)N(Cc2cccc(F)c2)C[C@@H]1C	none
COc1ccc2c3c([nH]c2c1)[C@@H](CO)N(Cc1ccc(Cl)cc1)CC31CN(Cc2ccccc2)C1	none (no result: C diff growth)
C[C@@H]1CN([C@@H](C)CO)C(=O)c2cc(C#CCc3ccccc3)cnc2O[C@H]1CN(C)C(=O)C1CCCCC1	Pf Dd2 inh -81.8
COc1ccc2c3c([nH]c2c1)[C@H](CO)N(C(=O)CN(C)C)CC31CCN(Cc2ccccc2)CC1	Pf Dd2 inh -82.0
C[C@H](CO)N1C[C@H](C)[C@H](CN(C)Cc2cncnc2)Oc2ncc(-c3ccc(C#N)cc3)cc2C1=O	none
Cc1ccc(S(=O)(=O)N[C@H]2CC[C@@H](CCn3cc(C4CCCCC4)nn3)O[C@@H]2CO)cc1	none
CCCC#Cc1ccc([C@@H]2[C@H]3CN(CC4CC4)CCCCN3[C@H]2CO)cc1	none
Cc1cc(C(=O)Nc2cccc3c2O[C@@H](CN(C)Cc2ccc(C(=O)O)cc2)[C@@H](C)CN([C@@H](C)CO)C3=O)n(C)n1	none
COc1ccc2c3c([nH]c2c1)[C@H](CO)N(C(=O)Nc1ccc(F)cc1)CC31CCN(S(=O)(=O)c2ccc(C)cc2)CC1	Pf Dd2 inh -82
C[C@@H]1CN([C@H](C)CO)C(=O)c2cc(NC(=O)CCCCCC(=O)Nc3ccccc3N)ccc2O[C@@H]1CN(C)Cc1ccc(Oc2ccccc2)cc1	none
Cc1cc(C(=O)Nc2cccc3c2O[C@H](CN(C)Cc2ccc(C(=O)Nc4ccccc4N)cc2)[C@@H](C)CN([C@H](C)CO)C3=O)n(C)n1	Pf Dd2 inh -88
O=C(C[C@H]1C[C@@H]2c3cc(NC(=O)C4CCOCC4)ccc3O[C@@H]2[C@H](CO)O1)NCc1cccnc1	none
C[C@@H]1CN([C@H](C)CO)C(=O)c2cccc(NC(=O)C3CC3)c2O[C@H]1CN(C)Cc1ccc(Oc2ccccc2)cc1	none
COc1ccc2c3c([nH]c2c1)[C@@H](CO)N(C(=O)Nc1ccc(F)cc1)CC31CCN(C(=O)Nc2ccc3c(c2)OCO3)CC1	none
COc1ccc(S(=O)(=O)N[C@H]2CC[C@H](CCn3cc(-c4ccccc4F)nn3)O[C@@H]2CO)cc1	none
CC(C)NC(=O)Nc1ccc2c(c1)C(=O)N(C)[C@H]1CC[C@H](CC(=O)Nc3ccccc3)O[C@H]1CO2	Pf Dd2 inh -97.8
C[C@H]1CN([C@@H](C)CO)S(=O)(=O)c2ccc(-c3ccccc3)cc2O[C@@H]1CN(C)S(C)(=O)=O	none
N#C[C@H]1[C@H](c2ccc(-c3cccc(F)c3)cc2)[C@H](CO)N1C(=O)c1cccnc1	Pf Dd2 inh -91
CCCC(=O)Nc1ccc2c(c1)C(=O)N(C)[C@H]1CC[C@@H](CC(=O)NCCCN(C)C)O[C@H]1CO2	none
O=S(=O)(N[C@H]1CC[C@H](CCn2cc(-c3cccnc3)nn2)O[C@@H]1CO)c1ccccc1	none
COc1ccc(S(=O)(=O)N(C)C[C@H]2OCCCC[C@@H](C)Oc3ccc(NC(=O)Nc4ccc(C(F)(F)F)cc4)cc3C(=O)N([C@@H](C)CO)C[C@H]2C)cc1	Pf Dd2 inh -84.6
C[C@@H]1CN([C@@H](C)CO)C(=O)c2cc(NC(=O)Nc3ccc(C(F)(F)F)cc3)ccc2O[C@@H]1CN(C)Cc1ccc(C(=O)Nc2ccccc2N)cc1	none (no result: C diff growth)
C[C@@H]1CN([C@H](C)CO)C(=O)c2cccc(NC(=O)CCCCCC(=O)Nc3ccccc3N)c2O[C@@H]1CN(C)Cc1ccc(Oc2ccccc2)cc1	Pf Dd2 inh -90.6
C[C@@H]1CN([C@@H](C)CO)C(=O)c2cc(NS(=O)(=O)c3ccc(F)cc3)ccc2O[C@@H](C)CCCCO[C@@H]1CN(C)Cc1ccccc1	none
COc1ccc(NC(=O)Nc2ccc3c(c2)C(=O)N([C@@H](C)CO)C[C@H](C)[C@@H](CN(C)S(=O)(=O)c2ccc(OC)cc2)OCCCC[C@H](C)O3)cc1	none
